# Legend:
# Assay in all cases: PBM binding z-score (relative to random genomic background probes); higher = stronger binding; sequences stand for … in GC…GCGATTGACAGCGTAGAATGAAGG
# [1] = test system: FXR:RXRa (NR concentration 270 nM, RXRa partner concentration 90 nM)
# In short: (§1)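 For binding z-scores, the reference was random background probes on custom Agilent 4×180K protein-binding microarrays. These arrays were incubated 1 h with ligand-free nuclear receptor dimers in PBS pH 7.4, 2% milk, 0.02% Triton X-100, 1 mM DTT, 0.2 mg/mL BSA and 0.4 mg/ml salmon testes DNA. Fluorescence was scanned after antibody detection of each partner (one per run) and regression-normalized.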
# [2] = test system: LXRa homodimer (NR concentration 270 nM)
# In short: as §1
# [3] = test system: LXRb homodimer (NR concentration 270 nM)
# In short: as §1
# [4] = test system: PPARa:RXRa (NR concentration 270 nM, RXRa partner concentration 90 nM)
# In short: as §1
# [5] = test system: PPARg:RXRa (NR concentration 180 nM, RXRa partner concentration 90 nM)
# In short: as §1
# [6] = test system: PPARg:RXRa 270nM:90nM, anti-RXR (NR concentration 270 nM, RXRa partner concentration 90 nM)
# In short: as §1
# [7] = test system: PPARg:RXRa 30nM:10nM, anti-RXR (NR concentration 30 nM, RXRa partner concentration 10 nM)
# In short: as §1
# [8] = test system: PPARg:RXRa 90nM:30nM, anti-RXR (NR concentration 90 nM, RXRa partner concentration 30 nM)
# In short: as §1
# [9] = test system: PPARg:RXRa DBDmut IVT, anti-RXR (DBD mutation: RXRa K156A/R161A, NR concentration 270 nM, RXRa partner concentration 90 nM)
# In short: as §1
# [10] = test system: PPARg:RXRa IVT, anti-PPARg (NR concentration 270 nM, RXRa partner concentration 90 nM)
# In short: as §1
# [11] = test system: PPARg DBDmut:RXRa IVT, anti-PPARg (DBD mutation: PPARg1 K132A/R137A, NR concentration 270 nM, RXRa partner concentration 90 nM)
# In short: as §1
# [12] = test system: PPARg DBDmut IVT, anti-PPARg (DBD mutation: PPARg1 K132A/R137A, NR concentration 270 nM)
# In short: as §1
# [13] = test system: PPARg homodimer (NR concentration 180 nM)
# In short: as §1
# [14] = test system: PXR:RXRa (NR concentration 270 nM, RXRa partner concentration 90 nM)
# In short: as §1
# [15] = test system: PXR homodimer (NR concentration 270 nM)
# In short: as §1
# [16] = test system: RARa:RXR (NR concentration 270 nM, RXRa partner concentration 90 nM)
# In short: as §1
# [17] = test system: RARa homodimer (NR concentration 270 nM)
# In short: as §1
# [18] = test system: RARb:RXRa (NR concentration 270 nM, RXRa partner concentration 90 nM)
# In short: as §1
# [19] = test system: RARb homodimer (NR concentration 270 nM)
# In short: as §1
# [20] = test system: LXRa:RXRa (NR concentration 270 nM, RXRa partner concentration 90 nM)
# In short: as §1
Sequence,PBM binding z-score [1],PBM binding z-score [2],PBM binding z-score [3],PBM binding z-score [4],PBM binding z-score [5],PBM binding z-score [6],PBM binding z-score [7],PBM binding z-score [8],PBM binding z-score [9],PBM binding z-score [10],PBM binding z-score [11],PBM binding z-score [12],PBM binding z-score [13],PBM binding z-score [14],PBM binding z-score [15],PBM binding z-score [16],PBM binding z-score [17],PBM binding z-score [18],PBM binding z-score [19],PBM binding z-score [20]
AGAATGGGGTTACCAAAGATCAGGGAAACGCTTG,3.7,-0.351,0.166,5.05,4.62,4.32,1.72,3.47,4.37,4.08,1.57,1.15,1.96,3.04,0.0687,3.76,-0.368,2.18,1.08,–
TAGCCTAGTTCATGCGGGCCAGTATAGTGTCGGC,-0.33,-0.511,-0.772,0.278,-0.0909,-0.0482,-0.651,-0.319,0.864,0.949,-0.253,-0.528,-0.545,0.59,0.113,-0.185,-0.774,1.05,0.519,–
CGTCCAAGGTCTAGGTCAGTGAAAGAGACTCGAA,0.449,-0.0366,-0.741,–,-0.0446,0.357,-0.506,-0.014,0.895,1.61,-1.11,-1.28,0.763,–,-0.179,0.514,0.0377,2.48,2.38,0.249
CTATGTGGGTTAAGGGGGTCATTCAGTTTGAAAG,5.61,3.82,–,–,8.76,7.71,5.51,7.71,7.57,7.71,–,–,6.11,6.07,12.1,5.68,3.73,3.91,4.44,5.47
TAGCCTAGGTCGTTCAGGGGCCAGTATAGAAAGC,0.616,-0.424,0.206,0.74,-0.0601,0.17,-0.575,-0.218,-0.258,0.847,-0.279,-0.473,0.19,0.589,-0.665,1.18,-0.836,1.63,1.63,–
CCGACGGGGGCAAAGGTTACCATACTCAGTACGA,5.52,0.667,5.6,–,10,9.24,8.76,10.4,2.71,5.25,2.34,3.31,2.4,5.31,0.704,–,0.677,3.84,3.21,5.02
TAGCCTAGGTTATGGGCCAGTATACCACGCGAAC,-0.238,-0.332,-0.441,0.542,0.643,0.89,-0.0157,0.388,0.121,0.996,-0.249,-0.26,0.0998,-0.0911,-0.214,0.27,-0.107,0.734,0.24,–
CGTCCAAGGTCATAGGAGGTCAATGAAGACAGAT,7.84,6.78,1.44,–,5.9,6.13,2.88,5.04,3,5.13,0.774,0.632,4.29,7.13,6.06,6.16,1.49,–,5.71,7.73
TCTAGTTGGTCACGGAGGACACACACGACGGGTA,0.602,0.465,0.417,0.752,1.34,1.7,2.85,2.53,2.26,2.32,1.35,1.02,0.981,0.558,0.193,0.682,0.611,2.19,2.13,–
ATATGTAGGTTATCTGGGGTCATTCAGACTAGGC,6.16,8.86,2.41,5.4,6.31,5.84,3.28,5.32,7.21,6.58,2.87,2.04,3.42,–,6.37,5.95,1.76,3.16,3.97,–
AATACAAGGTCATCGTAGGCCAGAGTACGCACAG,7.64,6.1,3.33,5.75,6.55,5.94,2.73,5.04,3.93,4.7,0.979,1.37,2.81,4.87,2.13,4.63,1.33,5.15,4.19,–
ATATGTAGGTTACCTGGGGTCATTCAGACTAGGC,4.89,10.8,2.55,5.73,7.13,6.14,3.84,5.9,7.37,7.26,2.71,1.81,2.87,6.79,4.76,5.89,0.968,3.18,4.13,–
CCTTACGGGTCACGTGGTTATAGCACGACGAGCG,6.41,-0.108,-0.474,5.88,6.07,5.77,2.2,4.59,3.06,4.93,0.819,-0.242,1.26,–,-0.028,4.4,0.132,4.49,3.47,–
AGAATGAGGTTAAACGTAGATCAGGGAAGAAAGT,4.05,-0.194,0.141,4.4,4,4.04,1.87,3.12,6.01,3.75,1.56,1.02,1.3,1.73,0.319,2.69,0.469,2.23,1.19,–
ACTTACGGCTCAACGAGGTTATAGCACGCGTATA,0.333,0.28,0.162,0.734,0.821,-0.0206,-0.186,-0.0465,-0.0346,0.0544,0.327,0.825,0.463,0.645,0.358,0.812,-0.139,0.165,0.526,–
CGTCAAAGTTCAACTAAGGTTACGTAAAGCACGC,7.19,6.3,2.31,5.63,5.53,5.55,2.42,4.33,0.789,2.44,1.54,1.43,3.83,–,8.22,5.27,1.91,5.44,5.67,–

# — the supplement of paper PMC6555819
